This is a sample that favours compounds with a hit; in the whole collection about 4% have one here.
Mtb FBA inh – Mtb FBA enzyme inhibitors, primary screen, biochemical, fluorescence, strain H37Rv | Fructose-bisphosphate aldolase (Mycobacterium tuberculosis (strain ATCC 25618 / H37Rv)), … | purified M. tuberculosis FBA, fluorescence read-out | inhibition, % at 1 µM | 360,000 compounds, 2.3% hits; in the data active means inhibition above about 27%;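 further: 0% = vehicle and 100% = reference inhibitor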
CCHF vOTU inh – CCHFV vOTU protease inhibitors, primary screen, biochemical, Pep-AMC substrate, fluorescence; inhibition, % at 11.5 µM; Crimean-Congo hemorrhagic fever virus L polyprotein viral ovarian tumor (vOTU) protease …; 370,000 compounds, 0.55% hits; further: 0% = vehicle wells with enzyme and 100% = no enzyme wells
GDH-TPI inh – GDH-TPI coupling enzyme inhibitors, primary screen, artefact control for M. tuberculosis FBA inhibitor project, biochemical, absorbance, full deck | AID 588335, 2011 | 360,000 compounds, 1.2% hits | GDH-TPI coupled enzyme counterscreen, NADH absorbance | inhibition, % at 4.8 µM;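 further: 0% = DMSO wells and 100% = wells lacking the enzyme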
MazEF act – activators of E. coli MazEF toxin-antitoxin RNase, primary screen, biochemical, fluorescence, uHTS. activation, % at 20 µM. Endoribonuclease toxin MazF (Escherichia coli (strain K12)), P0AE70. FAM/BHQ RNA-DNA oligo cleavage fluorescence, 5 h. AID 504720, 2011. 350,000 compounds, 0.32% hits; in the data active means activation above about 50%
Target sequence (P0AE70 whole entry, looked up): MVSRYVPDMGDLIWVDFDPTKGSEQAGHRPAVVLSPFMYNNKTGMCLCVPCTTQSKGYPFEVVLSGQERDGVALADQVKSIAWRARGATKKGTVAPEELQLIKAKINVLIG
Mtb bLac sens – beta-lactam sensitization of Mtb H37Rv, H37Rv; M. tuberculosis H37Rv growth with meropenem, percent inhibition; inhibition, % at 25 µM; 330,000 compounds, 0.27% hits; AID 434955, 2010; call rule not given here;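 further: growth measured after seven days incubation then overnight dye step; 0% = bacteria only wells and 100% = bacteria with antibiotic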
* hit, by the source's call; x = not tested or not shown; + = active, no number. Unless noted, no stated cut-off is given here; in the data, active means inhibition above about 30%; inactive means the rest.

SMILES	Mtb FBA inh	CCHF vOTU inh	GDH-TPI inh	MazEF act	Mtb bLac sens
CCN(CC)C(=O)CC[C@H]1CC[C@]2(CCCN(C(=O)C(C)(C)C)C2)O1	x	7	x	x	x
COc1cccc(C=C2SC(=S)NC2=O)c1	-2	10	31*	8	x
COc1cc(/C=C2\SC(=O)N(CC(=O)Nc3ccc(C)cc3)C2=O)cc(Cl)c1OCC(=O)O	-2	-7	33*	-42	7
N#Cc1nc(-c2ccc(F)cc2)oc1N1CCCC1	113*	-31	26	3	-12
O=C1CCCC2=C1C(c1ccc(O)cc1)c1c(ccc3ccccc13)N2 (centres undefined)	160*	-79	4	-14	1
CCc1ccc(CN2CCN(C(=O)Cc3ccccc3)CC2)cc1	-1	-9	-6	2	-7
COC(=O)[C@]12C[C@H](CC(=O)NCc3ccc(OC)c(OC)c3)C(=O)N(CCC3=CCCCC3)C1=C[C@H](C(C)C)O[C@@H]2C1CC1	x	18	x	x	x
Cc1ccc(S(=O)(=O)NC(C(=O)Oc2cc3oc(=O)cc(C)c3cc2Cl)C(C)C)cc1 (centres undefined)	+	-338	9	5	4
COc1ccc(-c2cc(C)no2)cc1S(=O)(=O)Nc1ccccc1	139*	11	-2	7	-6
CC(=O)Nc1nc2cc3c(cc2s1)OCO3	-4	-4	8	14	3
Nn1c(SCC(=O)Nc2cccc3ccccc23)nnc1-c1cc(-c2ccccc2)n[nH]1	x	1	x	x	x
CCCCN1CN2Cc3cc(OC)ccc3C2CS1(=O)=O (centres undefined)	x	-6	x	x	x
Cc1cccn2c(=O)c3cc(C#N)c(=N)n(Cc4cccnc4)c3nc12	4	4	10	1	x
Cc1sc2ncnc(Sc3nnnn3-c3ccccc3)c2c1C	27*	1	9	-3	64
COCc1cc(C)nc2sc(C(=O)Nc3ccccc3F)c(N)c12	2	-13	9	5	6
COc1cc(C#Cc2c(-c3cncn3C)n(C)c3ccc(-c4ccc5[nH]ccc5c4)cc23)cc(OC)c1	46*	-7	13	-5	99
CC(=O)Nc1ccc(NC(=O)[C@H](C)NC(=O)c2ccco2)cc1	2	5	-4	5	-3
Oc1c(Br)cc(/C=N/n2c(-c3ccccc3)n[nH]c2=S)cc1Br	-1	2	31*	4	-1
N=C1/C(=C\c2ccc(SCc3ccccc3)o2)C(=O)N=C2SC(CC(=O)N3CCOCC3)=NN12	-3	18	39*	-13	1
O=C1C=C(/C=C/c2ccccc2)C[C@@H](c2ccc(F)cc2)C1	-5	7	15	8	12
COc1ccc(C(=O)NNC(=S)NC(=O)c2cc(-c3ccccc3)nc3ccccc23)cc1	2	16	33*	-23	51
O=C(O)COc1ccc2c3c(c(=O)oc2c1)CCCC3	0	-3	6	9	-2
COc1cc(OC)cc(-c2sc3ccc(OC)cc3c2C#CCO)c1	8	8	1	-3	88
CN(C)C=Nc1ccc(Cn2cnc3nc4ccc(Cl)cc4cc3c2=O)cc1	x	9	x	x	x
CCOC(=O)c1ccc(NC(=O)/C=C/c2cccs2)cc1	-1	23	32*	11	7
O=C1c2ccccc2C(=O)N1OS(=O)(=O)c1ccccc1	x	x	x	x	8
COCCn1c(=NC(=O)c2cccs2)sc2cc(NC(C)=O)ccc21	4	-7	45*	-5	4
Cn1c(=O)c2[nH]c(N=NN3CCCCC3)nc2n(C)c1=O	-7	-2	54*	20	x
